SENP6 block: SENP6 protease inhibition. Q9GZR1. 330,000 tested, 1.8% active. Recombinant SENP6 catalytic domain, aminoluciferin luminescence. inhibition, % at 10 µM;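 active means inhibition above about 50% at the single tested dose, limit read from the data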
SENP8 block-1: inhibitors of human SENP8 protease | recombinant SENP8, Nedd8 substrate fluorescence | inhibition, % at 20 µM | 360,000 tested, 0.64% active; in the data active means inhibition mostly above about 40%, no sharp cut-off; inactive means mostly below about 27%
SENP8 block-2: blocks the human protease SENP8. Q96LD8. purified SENP8, Z-RLRGG-aminoluciferin cleavage, luminescence. inhibition, % at 10 µM. 330,000 tested, 1.2% active. AID 2540; in the data active means inhibition above about 50%
SENP7 inh: inhibitors of human SENP7 protease. Q9BQF6. 330,000 tested, 1.5% active. recombinant SENP7, Z-RLRGG-aminoluciferin luminescence, 40 min. inhibition, % at 5 µM;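 active means inhibition above about 50% at the single test dose, limit read from the data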
Target sequence (Q9BQF6 706-1050 limits assumed): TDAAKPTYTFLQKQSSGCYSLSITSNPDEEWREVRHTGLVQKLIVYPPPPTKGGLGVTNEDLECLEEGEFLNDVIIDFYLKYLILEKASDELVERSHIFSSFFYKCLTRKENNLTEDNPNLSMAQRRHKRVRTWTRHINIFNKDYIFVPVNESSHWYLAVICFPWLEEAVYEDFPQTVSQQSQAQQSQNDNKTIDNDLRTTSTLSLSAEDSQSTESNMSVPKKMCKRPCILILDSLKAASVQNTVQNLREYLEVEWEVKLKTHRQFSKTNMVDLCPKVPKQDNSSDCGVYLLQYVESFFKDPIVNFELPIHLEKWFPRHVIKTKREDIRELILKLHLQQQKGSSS
AHR activator: activators of human aryl hydrocarbon receptor; 320,000 tested, 2.5% active; activation, % at 5 µM; AID 2796; AHR-responsive luciferase reporter cells, luminescence; in the data active means activation above about 47%
EBI2 block: antagonists of human EBI2 receptor; P32249; EBI2 beta-arrestin recruitment, luminescence, 7a,25-OHC stimulated; inhibition, % at 5 µM; 360,000 tested, 0.81% active; AID 651636; in the data active means inhibition above about 38%;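 further: enzyme fragment complementation signal reports receptor beta-arrestin coupling in cells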
SENP8 confirm: confirmation of human SENP8 protease inhibitors | shares compounds with SENP7 inh | Recombinant SENP8, Z-RLRGG-aminoluciferin luminescence, 60 min | inhibition, % at 12.5 µM | 6,200 tested, 40% active;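 active means mean inhibition across replicates above about 50%, limit read from the data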
SENP6 conf: confirmation of human SENP6 protease inhibitors | inhibition, % at 12.5 µM | AID 488915 | shares compounds with SENP7 inh | 6,200 tested, 58% active | recombinant SENP6, Z-RLRGG-aminoluciferin luminescence
SENP7 conf: human SENP7 inhibition, confirmed. shares compounds with SENP7 inh. recombinant SENP7, Z-RLRGG-aminoluciferin luminescence, 40 min. inhibition, % at 12.5 µM. 6,200 tested, 69% active
Casp3 select: selectivity test for SENP inhibitors: human caspase-3 inhibition | shares compounds with SENP7 inh | purified caspase-3, Z-DEVD-aminoluciferin luminescence, 60 min | inhibition, % at 12.5 µM | 6,200 tested, 60% active | AID 488918;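 active means mean inhibition above about 50%, limit read from the data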
Target sequence (P42574 28-227 limits assumed): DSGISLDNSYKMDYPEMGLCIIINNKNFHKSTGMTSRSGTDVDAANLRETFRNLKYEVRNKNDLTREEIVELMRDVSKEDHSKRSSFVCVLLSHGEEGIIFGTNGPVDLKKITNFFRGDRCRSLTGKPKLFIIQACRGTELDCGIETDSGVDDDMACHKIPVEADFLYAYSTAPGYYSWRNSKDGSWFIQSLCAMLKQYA
SENP luc ctr: luminescence interference (SENP counter-screen); inhibition, % at 12.5 µM; Pre-incubated SENP8/Z-RLRGG-aminoluciferin, luciferase luminescence interference; shares compounds with SENP7 inh; 6,200 tested, 39% active;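 active means mean inhibition above about 50% when retested at one dose, limit read from the data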
Each line names hits and unclear results; the compound was inactive in the other large screens (follow-up assays come after a bar, where shown). Only some compounds are listed: those with a hit (about 5% of all), similar ones and a draw of the others.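 How the source made its calls, unless noted: active means mean inhibition above about 50% in the one-dose retest (limit read from the data); inactive means the rest.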

CCCCN(CCCC)c1nc(-c2ccncc2)nc2ccccc12	none
CCCCc1ccc(S(=O)(=O)NCCCN2CCCC2=O)cc1	none
Cc1cccc(N/N=C(\C#N)S(=O)(=O)C(C)(C)C)c1	none (no result: SENP6 block, SENP8 block-2, SENP7 inh)
CCOc1cc(C(=O)Nc2ccc(C(=O)NCCN(CC)CC)cc2)ccc1OCC(=O)N1CCOCC1	none (no result: AHR activator)
NC1=Nc2cccc3cccc1c23	SENP6 block 66 | SENP8 confirm inactive | SENP6 conf inactive | SENP7 conf inactive | Casp3 select inactive | SENP luc ctr inactive
CC(C)c1ccc(S(=O)(=O)N2CCN(C(=O)CN3C(=O)c4ccccc4C3=O)CC2)cc1	none
CCOc1ccc(OCCSc2nc(C)cc(=O)[nH]2)cc1	SENP6 block 66, SENP8 block-2 70, SENP7 inh 51 | SENP8 confirm inactive | SENP6 conf 72 | SENP7 conf 61 | Casp3 select 79 | SENP luc ctr inactive
CC(=O)Nc1cccc(/C(C)=N/NC(=O)c2ccc3c(c2)OCO3)c1	none
CCCc1cc(C(=O)Nc2cc(C)ccc2O)no1	SENP6 block 60.8, SENP8 block-2 66.7 | SENP8 confirm inactive | SENP6 conf 56.2 | SENP7 conf 87.4 | Casp3 select 72.4 | SENP luc ctr inactive
C=CCNc1ncnc2c1ncn2[C@H]1CN(Cc2ccco2)C[C@@H](CO)O1	none (no result: SENP6 block, SENP8 block-2, SENP7 inh, AHR activator)
CCOc1cc2c(C#N)c(N3CCCCC3)nc(N)c2c(N)n1	SENP6 block 69, SENP8 block-2 65 | SENP8 confirm inactive | SENP6 conf inactive | SENP7 conf inactive | Casp3 select inactive | SENP luc ctr inactive
COc1ccc2cc(CN(Cc3ccco3)Cc3nnnn3C3CCCCC3)c(=O)[nH]c2c1	none
O=C(Nc1nc2ccccc2s1)c1cc2c(s1)-c1ccccc1OC2	none
C=CCOC(=O)C1C(=O)CC(C)(O)C(C(=O)OCC=C)C1c1ccc(N(C)C)cc1 (stereo unspecified)	none
O=C(Nc1ccc(O)cc1)C1CCCO1 (stereo unspecified)	SENP7 inh 59.9 | SENP8 confirm inactive | SENP6 conf inactive | SENP7 conf inactive | Casp3 select inactive | SENP luc ctr inactive
O=C(/C=C/c1ccc(O)c(O)c1)c1ccccc1O	SENP8 block-2 97, SENP7 inh 97 | SENP8 confirm inactive | SENP6 conf 101 | SENP7 conf 103 | Casp3 select 95 | SENP luc ctr 99
O=C1NC(=S)S/C1=C\c1coc2ccc(O)cc2c1=O	SENP6 block 81, SENP8 block-2 60 | SENP8 confirm inactive | SENP6 conf 69 | SENP7 conf inactive | Casp3 select inactive | SENP luc ctr 74
CCOCCCn1c(=S)[nH]c2cc(C(=O)NCC(OC)OC)ccc2c1=O	none
COc1ccc(NCc2ccccc2[N+](=O)[O-])cc1OC	none
Cc1ccc(C(=O)c2cc3ccccc3o2)cc1C	SENP6 block 82.0, SENP8 block-2 69.1, SENP7 inh 75.9 | SENP8 confirm inactive | SENP6 conf 72.5 | SENP7 conf 53.2 | Casp3 select inactive | SENP luc ctr inactive
NS(=O)(=O)c1ccc(N/N=C/c2ccccc2C(=O)O)c([N+](=O)[O-])c1	none
COc1cccc(C(=O)NNC(=O)c2ccccc2-n2cccc2)c1	none
O=[N+]([O-])c1ccc(NN=Cc2cccc([N+](=O)[O-])c2)cc1	none (no result: SENP6 block, SENP8 block-2, SENP7 inh, AHR activator)
COc1cccc(C(=O)Nc2nnc(-c3ccccc3)s2)c1OC	SENP6 block 79, SENP8 block-2 57, SENP7 inh 55 | SENP8 confirm inactive | SENP6 conf inactive | SENP7 conf 64 | Casp3 select 61 | SENP luc ctr inactive
COc1ccc(C)c2sc(=NC(=O)c3cccc(N4C(=O)CCC4=O)c3)n(C)c12	SENP6 block 51, SENP7 inh 78 | SENP8 confirm inactive | SENP6 conf inactive | SENP7 conf inactive | Casp3 select inactive | SENP luc ctr inactive
Cc1ccc(C)c(NC(=O)c2ccc(S(=O)(=O)N(C)CC3CCCO3)cc2)c1 (stereo unspecified)	none
CCCOc1ccccc1/C=C1\SC(N2CCCCC2)=NC1=O	none
CN1C(=O)[C@@](O)(CC(=O)c2ccccc2)c2cc(Br)ccc21	none (no result: SENP6 block, SENP8 block-2, SENP7 inh, AHR activator)
Cc1nc(/C(N)=N/OC(=O)c2ccc(Cl)cc2)c(C(F)(F)F)o1	SENP6 block 69.2, SENP8 block-2 58.0, SENP7 inh 81.7 | SENP8 confirm 74.4 | SENP6 conf 69.8 | SENP7 conf 94.1 | Casp3 select 88.5 | SENP luc ctr 78.3
Nc1nc(N)c(N=Nc2ccc(Cl)cc2)c(=O)[nH]1	none
CCNC(=S)N1CCN(c2ccc([N+](=O)[O-])cc2)CC1	none
CC(=O)Nc1nnc(-c2ccco2)o1	none
O=C1CCC(=O)N1c1ccc(-c2nc3ccccc3s2)cc1	SENP6 block 89, SENP8 block-2 70, SENP7 inh 94 | SENP8 confirm inactive | SENP6 conf 62 | SENP7 conf 83 | Casp3 select 72 | SENP luc ctr inactive
Nc1nc2ccccc2n1/N=C/c1ccc2c(c1)OCO2	SENP6 block 90.4, SENP8 block-2 84.2, SENP7 inh 90.0 | SENP8 confirm 86.1 | SENP6 conf 86.5 | SENP7 conf 97.6 | Casp3 select 85.5 | SENP luc ctr 82.0
COc1cc2c(C#N)c(N3CCCCC3)nc(N)c2c(N)n1	SENP6 block 66, SENP8 block-2 62 | SENP8 confirm inactive | SENP6 conf inactive | SENP7 conf inactive | Casp3 select inactive | SENP luc ctr inactive
CCc1ccc2oc(-c3ccc(OC)cc3)cc(=Nc3cccc(C(=O)O)c3)c2c1	SENP8 block-2 86, SENP7 inh 97 | SENP8 confirm 83 | SENP6 conf 85 | SENP7 conf 95 | Casp3 select 79 | SENP luc ctr 63
C=C1CC[C@@]23CC[C@]4(C)[C@@](OC2=O)([C@@H]3C1)[C@H]1O[C@H]1C1[C@@]2(C)CC[C@H](O)C(C)(C)C2CC[C@]14C (stereo partly specified)	none
COC(=O)[C@@]12C[C@@H](CC(=O)NCc3cccs3)C(=O)N(Cc3ccco3)C1=CCC(C)(C)C2	none (no result: SENP6 block, SENP8 block-2, SENP7 inh, AHR activator)
CCN1C(=O)CCN(C2CCCC2)c2nc(Nc3ccc(C(=O)NC4CCN(C)CC4)cc3OC)ncc21	none (no result: SENP6 block, SENP8 block-2, SENP7 inh, AHR activator)
CC(=O)N/C(=N/c1nc(C)cc(C)n1)Nc1cccc(C)c1C	none
Cc1cccc2c(N=Nc3ccccc3)c(O)[nH]c12	SENP7 inh 54, AHR activator 76 | SENP8 confirm inactive | SENP6 conf inactive | SENP7 conf inactive | Casp3 select inactive | SENP luc ctr inactive
Oc1[nH]c2ccccc2c1N=Nc1cccc(Cl)c1	SENP7 inh 64 | SENP8 confirm inactive | SENP6 conf inactive | SENP7 conf inactive | Casp3 select inactive | SENP luc ctr inactive
C=CCNc1ncnc2c1ncn2[C@H]1CN(Cc2cccs2)C[C@@H](CO)O1	none (no result: SENP6 block, SENP8 block-2, SENP7 inh, AHR activator)
COc1cccc(/C=N/Nc2nc(C)cc(=O)[nH]2)c1OC	none
